Test results reported in the supplement of paper PMC6555819.

system: THRa homodimer (NR concentration 90 nM); assay: PBM binding z-score (relative to random genomic background probes); higher = stronger binding; sequences stand for … in GC…GCGATTGACAGCGTAGAATGAAGG
Method in brief: (§1)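 Binding buffer was PBS pH 7.4 with 2% milk, 0.02% Triton X-100, 1 mM DTT, 0.2 mg/mL BSA and 0.4 mg/ml salmon testes DNA. In it, ligand-free nuclear receptor dimers were incubated 1 h on custom Agilent 4×180K protein-binding microarrays carrying double-stranded probes. Antibodies against each partner (one per run) detected binding, and z-scores were calculated against random background probes after regression normalization of scanned fluorescence.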

| Sequence | PBM binding z-score |
| --- | --- |
| CCAGACAGGTGAGAAGGTCACTCAGCCTCGATTA | 0.916 |
| ATAGGTAGGTTATCGGGTCATTCAGTTTGCGCAT | 3.2 |
| CCCTACGGGTCAAGGTTATAGCACGGGTGGTACG | 0.962 |
| ATCGAAATGTCGACGAGGTGAGTATACACCGTTT | 0.345 |
| ATACCAAGGTGATCGTGAGGTCGTTGAGACTAAC | 2.38 |
| CCGACTGGGGCAAAGGTTAGCATACTCAGTACGA | -0.171 |
| CCTTACGGGTCACTGACAGGGTATAGCATTTGGA | -0.0972 |
| CGTCTAAGGTCAATGCTAGGTCAGTGAAAGCATT | 4.42 |
| ATCGAAAGGTCGTGAGGTGAGTATGCAGAAAGGC | 1.71 |
| CCTGCTAGGTCATGATCAGCTAATCTACAGTATG | 0.661 |
| ATCTCTAGGTCACAAGTTCAGTGAAAGAGAGGAC | 2.36 |
| TAGCCTAGGTCATTCATGGGCCAGTATAGAAAGC | 0.289 |
| AGAACGAGTGCACGCTGAGTTGATAGCAGAGTAG | -0.746 |
| TCTTGTAAATCAGCAGGTTAAGAAAGCTGGCCAA | -0.393 |
| GCTAGCAGACCATTTGGGTCACTCAATGACGGGC | 0.434 |
| CGTCAAAGTTCAAGGTAACGTAGCAGAAAGCAGC | 1.09 |
| GCTAGTTGGCCAGTAAAAGGTCACACACCGGTCG | 1.33 |
| TAGCCTAGGTCATGCGGGCAAGTATAGTGTCGGC | 0.9 |
| ATATGTAGGTTAAGGGTCATCCAGGTTGGTTCGC | 1.82 |
| CCTACTGGGCCAAAAAGGTCATTGCTGCCGATAA | 0.486 |

| Sequence | PBM binding z-score |
| --- | --- |
| GCTAGTTGGTCAGTAAAAGGTCACACGCCGGTCG | 1.66 |
| GCTCGGAGGACATGGTCAGAGCTTTGTCCGTAGA | -0.306 |
| TCATATAGGTAAAATGTGAAAGTCGGTGTGGTAA | -0.336 |
| CTCGAAAGTTCGTGCTCAGGTGAGTATACCAAAC | 0.851 |
| CGTCAAAGTTCAACTAAGGAAACGTAAAGCACGC | 0.0826 |
| AGGATGAGGTTAAGATCAGGGAAACAGAATACAT | 1.15 |
| CCTATTAGTTGACCATCAGGGCAACCGAAGCTCG | 0.957 |
| CCGAGTAGGTTATGAGGCATTCAGGCAACGGTGA | 0.0556 |
| TGAATGAGGTTATAAGATCAGGTAACGTTGCAAA | 1.06 |
| TAGCCTAGGTCATGGACCAGTATACCACGCGAAC | 1.13 |
| GCTAGCAGGCCATTTGGGTCACTCGATGACGGGC | 0.48 |
| ACTAGTTTGTCAGCTGAGGTCACACACAATTCGG | 5.24 |
| TCTAGCAGGCCAGAGGGTCCCTCAAGAGGTACGG | -1.29 |
| GCTATTAGTTGAAAGGGCAACCAAATGATTCTCG | -0.397 |
| CGAACTAGGTCATGCAGGACAGTGAATACATTGA | 1.35 |
| CCTAGCAGGTCAGGGTCACTCAAGCATTTCGCTT | 1.83 |
| AGAATGAGGTTCTTAAGATCAGGGAATTGCGGTC | 0.000852 |
| TTACCAAGGTAAAGGTCGTTGATCCCTCTGTAGA | 0.667 |
| GCTTACGGGTCAAAGGTAATAGCATGAATAGAAT | -0.169 |
| TCATATAGGTAATATAGGTGAAAGTCGGCATCTA | -0.347 |

system: VDR homodimer (NR concentration 270 nM); assay: as above
Method in brief: as §1

| Sequence | PBM binding z-score |
| --- | --- |
| CCAGACAGGTGAGAAGGTCACTCAGCCTCGATTA | 1.36 |
| ATAGGTAGGTTATCGGGTCATTCAGTTTGCGCAT | 4.02 |
| CCCTACGGGTCAAGGTTATAGCACGGGTGGTACG | 1.07 |
| ATCGAAATGTCGACGAGGTGAGTATACACCGTTT | -0.13 |
| ATACCAAGGTGATCGTGAGGTCGTTGAGACTAAC | 2.82 |
| CCGACTGGGGCAAAGGTTAGCATACTCAGTACGA | -0.381 |
| CCTTACGGGTCACTGACAGGGTATAGCATTTGGA | 0.873 |
| CGTCTAAGGTCAATGCTAGGTCAGTGAAAGCATT | 3.13 |
| ATCGAAAGGTCGTGAGGTGAGTATGCAGAAAGGC | 0.782 |
| CCTGCTAGGTCATGATCAGCTAATCTACAGTATG | 0.00806 |
| ATCTCTAGGTCACAAGTTCAGTGAAAGAGAGGAC | 3.53 |
| TAGCCTAGGTCATTCATGGGCCAGTATAGAAAGC | 0.945 |
| AGAACGAGTGCACGCTGAGTTGATAGCAGAGTAG | 2.64 |
| TCTTGTAAATCAGCAGGTTAAGAAAGCTGGCCAA | -0.269 |
| GCTAGCAGACCATTTGGGTCACTCAATGACGGGC | -0.19 |
| CGTCAAAGTTCAAGGTAACGTAGCAGAAAGCAGC | 3.26 |
| GCTAGTTGGCCAGTAAAAGGTCACACACCGGTCG | 1.49 |
| TAGCCTAGGTCATGCGGGCAAGTATAGTGTCGGC | 0.528 |
| ATATGTAGGTTAAGGGTCATCCAGGTTGGTTCGC | 3.82 |
| CCTACTGGGCCAAAAAGGTCATTGCTGCCGATAA | 2.98 |

| Sequence | PBM binding z-score |
| --- | --- |
| GCTAGTTGGTCAGTAAAAGGTCACACGCCGGTCG | 1.85 |
| GCTCGGAGGACATGGTCAGAGCTTTGTCCGTAGA | -0.849 |
| TCATATAGGTAAAATGTGAAAGTCGGTGTGGTAA | -0.00299 |
| CTCGAAAGTTCGTGCTCAGGTGAGTATACCAAAC | 1.88 |
| CGTCAAAGTTCAACTAAGGAAACGTAAAGCACGC | 3.88 |
| AGGATGAGGTTAAGATCAGGGAAACAGAATACAT | 1.08 |
| CCTATTAGTTGACCATCAGGGCAACCGAAGCTCG | 0.592 |
| CCGAGTAGGTTATGAGGCATTCAGGCAACGGTGA | 0.0236 |
| TGAATGAGGTTATAAGATCAGGTAACGTTGCAAA | 0.507 |
| TAGCCTAGGTCATGGACCAGTATACCACGCGAAC | 0.57 |
| GCTAGCAGGCCATTTGGGTCACTCGATGACGGGC | 0.416 |
| ACTAGTTTGTCAGCTGAGGTCACACACAATTCGG | 3.53 |
| TCTAGCAGGCCAGAGGGTCCCTCAAGAGGTACGG | -0.908 |
| GCTATTAGTTGAAAGGGCAACCAAATGATTCTCG | 0.22 |
| CGAACTAGGTCATGCAGGACAGTGAATACATTGA | 1.31 |
| CCTAGCAGGTCAGGGTCACTCAAGCATTTCGCTT | 2.32 |
| AGAATGAGGTTCTTAAGATCAGGGAATTGCGGTC | -0.0897 |
| TTACCAAGGTAAAGGTCGTTGATCCCTCTGTAGA | 1.55 |
| GCTTACGGGTCAAAGGTAATAGCATGAATAGAAT | 1.06 |
| TCATATAGGTAATATAGGTGAAAGTCGGCATCTA | 0.0956 |
